From PubChem
Sampled rows, rich in hits. Any-hit rate of the full collection: about 19%.
DT40 TDP1 no CPT – qHTS for Inhibitors of human tyrosyl-DNA phosphodiesterase 1 (TDP1): qHTS in cells in absence of CPT | DT40 Tdp1-/- hTDP1 cells, no CPT, ATP luminescence, 48 h | Potency, µM (top dose mostly 46.2 µM), inactives show at the top dose activity change, negative = growth inhibition, actives largely listed as inhibitors | actives 15% (n = 420,000) | AID 686978, 2013; also: potency is read from the fitted curve at half-maximal effect; % is scaled to controls: 0 for no effect and ±100 for the full control effect; nearly all actives have a fitted effect of over 55% in size
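DT40 Tdp1-/-;hTDP1 cells, no CPT (DMSO vehicle only), 400 cells/well; compounds pin-transferred; ≥48 hr, 37 °C; CellTiter-Glo 30 min RT dark, luminescence read.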
IL-1B inflam inh – qHTS for Inhibitors of Inflammasome Signaling: IL-1-beta AlphaLISA Primary Screen. actives 4.7% (n = 360,000). activity change, % at 57.5 µM. THP-1 LPS/ATP IL-1B secretion, AlphaLISA, 16 h; active compounds read low; in the data active = activity change below about -50%; inconclusive = mostly about -30% to -49%; also: % is scaled to controls: 0 for no effect and ±100 for the full control effect
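THP-1 cells pretreated 1 hr with compounds (up to 57.5 uM final), then stimulated with LPS (250 ng/mL final) plus ATP (1.25 mM final); secreted IL-1B measured by AlphaLISA after 16 hr, decreased signal indicating inhibition.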
TDP1 cell CPT – qHTS for Inhibitors of human tyrosyl-DNA phosphodiesterase 1 (TDP1): qHTS in cells in presence of CPT; Potency, µM (top dose mostly 46.2 µM), for the others: at the top dose activity change, negative = growth inhibition, most hits filed as inhibitors; AID 686979, 2013; chicken DT40 Tdp1-/-;hTDP1 cells + 20 nM CPT, ATP luminescence, 48 h; actives 12% (n = 420,000); also: potency is read from the fitted curve at half-maximal effect; % is scaled to controls: 0 for no effect and ±100 for the full control effect; nearly all actives have a fitted effect of over 55% in size
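Chicken DT40 Tdp1-/- cells stably complemented with human TDP1 were seeded at 400 cells/well in medium containing 20 nM camptothecin, exposed to pin-transferred compounds, and grown at 37 °C for at least 48 hr. Viability was read as ATP luminescence.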
HepG2 tox – qHTS for Inhibitors of TGF-b: Cytotox Counterscreen; HepG2 CAGA-GFP viability, ATP luminescence, 18 h; Potency, µM (top dose mostly 46.1 µM), for the others: top-dose activity change, negative = cytotoxicity, usual class: cytotoxic; actives 0.76% (n = 410,000); AID 588856, 2011; also: potency is read from the fitted curve at half-maximal effect
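HepG2 CAGA-GFP cells (1000/well, DMEM with 1% FBS) received compound, then TGF-beta at 500 pg/mL final, and were incubated 18 hours at 37 degrees C. Viability was read by CellTiter-Glo luminescence. Media-only wells were set as complete cell-killing and DMSO as no toxicity.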
ASM inhibitor – Inhibitors of Secretory Acid Sphingomyelinase (S-ASM): qHTS | placental ASM, HMU-PC fluorogenic substrate, 60 min | actives 0.006% (n = 340,000) | Potency, µM (top dose mostly 57.5 µM), for the others: at the highest dose activity change, negative = inhibition, hits mostly inhibitors | AID 504937, 2011; also: potency is read from the fitted curve at half-maximal effect
Target sequence (P17405 47-631 limits assumed): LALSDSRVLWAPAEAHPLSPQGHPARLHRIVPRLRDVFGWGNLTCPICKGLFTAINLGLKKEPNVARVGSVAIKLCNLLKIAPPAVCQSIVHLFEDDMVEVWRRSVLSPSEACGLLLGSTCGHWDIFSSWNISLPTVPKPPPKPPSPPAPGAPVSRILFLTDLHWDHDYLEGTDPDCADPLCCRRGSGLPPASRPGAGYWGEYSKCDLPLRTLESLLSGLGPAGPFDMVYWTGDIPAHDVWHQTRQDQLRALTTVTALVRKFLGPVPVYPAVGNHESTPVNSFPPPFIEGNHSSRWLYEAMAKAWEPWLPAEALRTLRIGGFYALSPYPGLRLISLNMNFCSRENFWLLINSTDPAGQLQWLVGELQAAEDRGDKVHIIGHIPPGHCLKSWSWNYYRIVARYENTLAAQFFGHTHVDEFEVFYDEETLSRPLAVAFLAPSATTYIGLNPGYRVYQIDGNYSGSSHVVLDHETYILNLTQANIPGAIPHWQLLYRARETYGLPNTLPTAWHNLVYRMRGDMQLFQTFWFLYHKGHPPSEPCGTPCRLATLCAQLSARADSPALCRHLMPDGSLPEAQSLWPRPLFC
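Steps: dispense placental human ASM, pin compound, wait 10 min at room temperature, add HMU-PC0 substrate at 9 uM final, incubate 60 min at 37 °C, add stop solution raising pH to 10, read fluorescence.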
TGFb SMAD3 inh – qHTS for Inhibitors of TGF-b; HepG2 CAGA-GFP TGF-b/SMAD3 reporter, GFP fluorescence, 18 h; TGF-beta stimulated, 500 pg/mL final; Potency, µM (series often up to 46.1 µM), for inactives: at the highest dose activity, negative = inhibition, hits mostly inhibitors; actives 1.2% (n = 410,000); AID 588855, 2011; also: potency is read from the fitted curve at half-maximal effect; % is scaled to controls: 0 for no effect and ±100 for the full control effect; nearly all actives have a fitted effect of over 65% in size
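Cell-based qHTS in HEPG2 carrying a CAGA-GFP Smad reporter; compounds added before 500 pg/mL final TGF-beta, 18 h incubation at 37 degrees C, GFP fluorescence quantified per cell by imaging cytometry.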
Numbers without * were called inactive; ? = inconclusive; · = no result shown; ! = not confirmed by another sample. Unless noted, calls follow the shape of the dose curve; as a rule, active = well fitted curve in the direction sought with a large enough effect; inconclusive = small, poorly fitted or top-dose-only effect, or another doubt; inactive = no such curve, though single readings can be large; an effect the other way counts as inactive or inconclusive.

SMILES	DT40 TDP1 no CPT	IL-1B inflam inh	TDP1 cell CPT	HepG2 tox	ASM inhibitor	TGFb SMAD3 inh
COc1ccc2c(c1)c1c(c(=O)n(-c3ccccc3C)c(=O)n1C)n2C	-18%	·	-29%	6%	·	12%
CCC(CO)Nc1ccn2nc(-c3cccc(Cl)c3)cc2n1 (stereo unspecified)	23µM*	-4	23µM*	-36%	·	-6%
CN(Cc1ccccc1)C(=O)c1cccc(NC(=O)Cc2cccc([N+](=O)[O-])c2)c1	23µM*	?	?	-13%	-5%	?
COCCCC/C(=N\OCCN)c1ccc(C(F)(F)F)cc1	21µM*	-51*!	13µM*!	-41%	1%	2%
O=C(NC(=O)N1CCCCCC1)c1ccccc1	9%	-14	-12%	-1%	3%	41%
C(=C\c1ccccc1)/CN1CCN(C(c2cc3ccccc3o2)c2nnnn2-c2ccc3c(c2)OCCO3)CC1 (stereo unspecified)	15µM*	-13	13µM*	-7%	·	-13%
COc1ccccc1[N+](=O)[O-]	9%	-1	-11%	1%	-7%	2%
O=C(NCC1CCCO1)C(c1ccc(F)cc1)N(Cc1ccc2c(c1)OCO2)C(=O)c1ccc(CN2CCOCC2)o1 (stereo unspecified)	-13%	15	7%	11%	1%	16%
CC1(C)OCC(C2CC(c3ccccc3)NS(=O)(=O)O2)O1 (stereo unspecified)	0%	9	16%	-1%	0%	2%
O=c1c2ccccc2cnn1-c1nc2ccccc2[nH]1	3.7µM*	27	4.1µM*	2µM*	7%	-22%
CCCCOc1ccc(C(=O)Nc2cccc(-n3cnnn3)c2)cc1OC	-26%	15	-32%	-9%	-6%	-16%
Cc1noc(C)c1C(=O)N1CCC2(CCN(Cc3cc(C(F)(F)F)cc(C(F)(F)F)c3)CC2)CC1	23µM*	·	?	·	·	·
O=C(OCC(=O)N(Cc1ccccc1)Cc1ccccc1)c1cccc(O)c1	?	2	?	2%	-2%	-2%
COC(=O)Nc1ccc(S(=O)(=O)N2CCCc3ccccc32)cc1	2.3µM*	49	2.6µM*	-21%	-2%	-23%
COc1ccc(NC(=O)c2cccc3ccccc23)cc1OC	-8%	?	-13%	4%	·	4%
COc1ccc(/C=N/NC(=O)c2ccccc2O)cc1COc1ccccn1	17%	17	-2%	-7%	-4%	-1%
Cc1ccc(-n2ccnc(NCc3ccccc3)c2=O)cc1C	?	·	?	-11%	·	?
CC1CC(C)CN(C(=O)c2cc3cc(Br)cc(Br)c3o2)C1 (stereo unspecified)	?	-70*	-2%	-8%	-10%	-13%
Cc1ccccc1OCc1nnc(SCCN2CCCC2)n1-c1ccccc1	21µM*	-7	23µM*	-33%	0%	-26%
CCOC(=O)Cn1c(=O)n(CC2CCCO2)c2nc(-c3ccccc3Cl)nc(C(N)=O)c21 (stereo unspecified)	·	·	·	4%	·	14%
CCCCSc1nnc2n(CCc3ccccc3)c(=O)c3c4c(sc3n12)COC(C)(C)C4	23µM*	-3	23µM*	-2%	2%	1%
